± gives the standard deviation of the averaged measurements. For part of these data: About 5,400 targets were measured; listed, in parts, are those with the largest changes and a random draw of the rest. For part of these data: Targets with the largest changes are over-represented here; the source holds about 6,500 in all.
Legend:
adenosine triphosphate = compound: Nc1ncnc2c1ncn2[C@@H]1O[C@H](COP(=O)(O)OP(=O)(O)OP(=O)(O)O)[C@@H](O)[C@H]1O [adenosine triphosphate]; experiment: NP40-soluble protein abundance relative to vehicle (solubility fold change) (ratio); higher = more soluble protein in presence of ATP
How it was run: (§1)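 Across three independent experiments, values are fold changes against the detergent-processed vehicle for each replicate, based on vsn-normalised intensities. The samples were Jurkat crude lysate treated with eight concentrations (0.1 to 10 mM) for 10 min at room temperature and then 3 min at 37 °C. Lysate was solubilised with 0.8% NP40 and benzonase, ultracentrifuged, and the supernatant analysed by TMT-labelled LC-MS/MS.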

guanosine triphosphate = compound: Nc1nc2c(ncn2[C@@H]2O[C@H](COP(=O)(O)OP(=O)(O)OP(=O)(O)O)[C@@H](O)[C@H]2O)c(=O)[nH]1 [guanosine triphosphate]; experiment: NP40-soluble protein abundance relative to vehicle (solubility fold change) (ratio); higher = more soluble protein in presence of GTP
How it was run: as §1

Chain of UniProt P19256 (P19256 whole entry, one chain of several): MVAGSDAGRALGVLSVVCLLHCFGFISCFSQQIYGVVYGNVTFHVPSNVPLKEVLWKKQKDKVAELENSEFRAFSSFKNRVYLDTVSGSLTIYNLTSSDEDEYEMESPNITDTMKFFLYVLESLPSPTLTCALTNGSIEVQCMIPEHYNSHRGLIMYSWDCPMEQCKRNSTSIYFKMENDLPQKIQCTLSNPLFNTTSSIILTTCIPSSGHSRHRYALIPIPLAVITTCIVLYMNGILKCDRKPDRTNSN
Chain of UniProt P17987 (P17987 whole entry, one chain of several): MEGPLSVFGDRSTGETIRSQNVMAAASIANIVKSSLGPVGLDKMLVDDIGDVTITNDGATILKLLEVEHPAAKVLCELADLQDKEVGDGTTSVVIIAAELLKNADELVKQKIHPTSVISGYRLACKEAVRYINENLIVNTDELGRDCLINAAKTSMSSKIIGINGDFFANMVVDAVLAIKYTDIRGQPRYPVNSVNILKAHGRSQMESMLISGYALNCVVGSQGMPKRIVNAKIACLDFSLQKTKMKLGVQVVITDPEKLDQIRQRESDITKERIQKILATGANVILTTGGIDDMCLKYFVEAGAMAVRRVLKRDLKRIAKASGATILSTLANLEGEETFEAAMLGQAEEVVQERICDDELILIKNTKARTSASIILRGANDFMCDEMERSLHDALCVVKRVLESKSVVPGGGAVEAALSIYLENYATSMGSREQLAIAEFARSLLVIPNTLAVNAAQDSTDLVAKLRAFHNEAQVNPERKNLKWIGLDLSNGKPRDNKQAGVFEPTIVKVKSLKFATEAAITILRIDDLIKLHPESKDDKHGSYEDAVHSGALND
Chain of UniProt Q96KA5 (Q96KA5 whole entry, one chain of several): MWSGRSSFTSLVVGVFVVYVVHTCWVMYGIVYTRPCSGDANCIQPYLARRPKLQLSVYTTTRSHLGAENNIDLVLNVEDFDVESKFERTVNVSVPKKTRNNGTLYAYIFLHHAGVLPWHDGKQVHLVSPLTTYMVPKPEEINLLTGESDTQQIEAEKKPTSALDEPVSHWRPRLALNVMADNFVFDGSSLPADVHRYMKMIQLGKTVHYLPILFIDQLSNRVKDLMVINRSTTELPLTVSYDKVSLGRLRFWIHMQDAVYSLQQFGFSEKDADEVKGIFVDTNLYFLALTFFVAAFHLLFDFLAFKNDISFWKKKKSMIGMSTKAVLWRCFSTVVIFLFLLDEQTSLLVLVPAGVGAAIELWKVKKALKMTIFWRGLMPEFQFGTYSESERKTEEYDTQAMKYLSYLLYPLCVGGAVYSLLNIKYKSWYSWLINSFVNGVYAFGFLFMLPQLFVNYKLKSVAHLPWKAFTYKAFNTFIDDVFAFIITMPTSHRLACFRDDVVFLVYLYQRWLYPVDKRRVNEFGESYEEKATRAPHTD
Chain of UniProt A6NHR9 (A6NHR9 whole entry): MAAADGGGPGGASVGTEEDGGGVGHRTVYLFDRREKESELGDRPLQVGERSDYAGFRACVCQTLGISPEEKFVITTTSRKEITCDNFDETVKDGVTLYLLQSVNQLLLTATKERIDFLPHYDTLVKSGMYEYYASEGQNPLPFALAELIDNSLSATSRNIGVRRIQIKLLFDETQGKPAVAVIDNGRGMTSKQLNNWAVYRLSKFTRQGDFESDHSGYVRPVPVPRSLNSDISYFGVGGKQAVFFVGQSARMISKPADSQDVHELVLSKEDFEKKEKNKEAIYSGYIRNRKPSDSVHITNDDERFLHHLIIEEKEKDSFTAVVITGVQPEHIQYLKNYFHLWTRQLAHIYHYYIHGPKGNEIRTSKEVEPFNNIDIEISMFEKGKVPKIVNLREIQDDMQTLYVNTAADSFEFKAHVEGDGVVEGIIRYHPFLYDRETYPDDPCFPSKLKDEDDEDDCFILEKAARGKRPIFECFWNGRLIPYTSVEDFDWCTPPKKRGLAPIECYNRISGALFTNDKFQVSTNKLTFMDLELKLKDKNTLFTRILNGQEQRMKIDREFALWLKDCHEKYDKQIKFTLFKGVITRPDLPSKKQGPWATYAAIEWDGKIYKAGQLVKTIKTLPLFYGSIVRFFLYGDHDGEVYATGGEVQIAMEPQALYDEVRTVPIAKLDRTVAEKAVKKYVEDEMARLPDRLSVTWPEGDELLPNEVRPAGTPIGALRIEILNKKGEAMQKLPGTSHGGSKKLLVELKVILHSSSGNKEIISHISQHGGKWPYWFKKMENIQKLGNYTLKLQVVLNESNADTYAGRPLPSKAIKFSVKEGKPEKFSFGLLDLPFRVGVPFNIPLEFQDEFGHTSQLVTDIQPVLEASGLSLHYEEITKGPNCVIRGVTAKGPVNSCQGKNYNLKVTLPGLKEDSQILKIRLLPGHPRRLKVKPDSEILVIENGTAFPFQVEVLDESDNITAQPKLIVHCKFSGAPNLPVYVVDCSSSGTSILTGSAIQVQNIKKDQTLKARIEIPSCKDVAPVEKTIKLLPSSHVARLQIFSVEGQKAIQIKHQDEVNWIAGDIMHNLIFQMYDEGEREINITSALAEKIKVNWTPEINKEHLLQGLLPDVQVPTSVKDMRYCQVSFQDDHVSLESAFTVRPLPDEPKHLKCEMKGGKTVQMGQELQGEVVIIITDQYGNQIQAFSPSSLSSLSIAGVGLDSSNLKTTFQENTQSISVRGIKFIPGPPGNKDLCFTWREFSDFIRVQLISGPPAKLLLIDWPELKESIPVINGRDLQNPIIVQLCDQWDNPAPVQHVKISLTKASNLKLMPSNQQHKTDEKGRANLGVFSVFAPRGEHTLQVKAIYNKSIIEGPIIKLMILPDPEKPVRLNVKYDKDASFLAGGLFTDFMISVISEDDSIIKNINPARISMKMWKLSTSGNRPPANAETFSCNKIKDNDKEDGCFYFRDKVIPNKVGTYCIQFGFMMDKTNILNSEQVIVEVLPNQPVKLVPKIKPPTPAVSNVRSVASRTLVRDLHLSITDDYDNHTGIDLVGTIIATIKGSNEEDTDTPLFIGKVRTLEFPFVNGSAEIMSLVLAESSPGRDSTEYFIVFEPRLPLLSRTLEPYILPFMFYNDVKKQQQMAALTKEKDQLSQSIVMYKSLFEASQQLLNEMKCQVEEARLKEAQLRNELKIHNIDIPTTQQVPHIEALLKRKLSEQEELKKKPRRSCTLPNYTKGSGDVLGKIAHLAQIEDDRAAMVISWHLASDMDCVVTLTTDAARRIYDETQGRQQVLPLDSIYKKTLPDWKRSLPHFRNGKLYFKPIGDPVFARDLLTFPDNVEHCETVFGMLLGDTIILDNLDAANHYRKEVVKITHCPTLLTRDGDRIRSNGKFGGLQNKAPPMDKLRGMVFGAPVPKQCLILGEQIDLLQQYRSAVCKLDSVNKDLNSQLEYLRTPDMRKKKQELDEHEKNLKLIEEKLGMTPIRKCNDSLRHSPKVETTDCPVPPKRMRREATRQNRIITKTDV
Chain of UniProt Q9Y262 (Q9Y262 whole entry, one chain of several): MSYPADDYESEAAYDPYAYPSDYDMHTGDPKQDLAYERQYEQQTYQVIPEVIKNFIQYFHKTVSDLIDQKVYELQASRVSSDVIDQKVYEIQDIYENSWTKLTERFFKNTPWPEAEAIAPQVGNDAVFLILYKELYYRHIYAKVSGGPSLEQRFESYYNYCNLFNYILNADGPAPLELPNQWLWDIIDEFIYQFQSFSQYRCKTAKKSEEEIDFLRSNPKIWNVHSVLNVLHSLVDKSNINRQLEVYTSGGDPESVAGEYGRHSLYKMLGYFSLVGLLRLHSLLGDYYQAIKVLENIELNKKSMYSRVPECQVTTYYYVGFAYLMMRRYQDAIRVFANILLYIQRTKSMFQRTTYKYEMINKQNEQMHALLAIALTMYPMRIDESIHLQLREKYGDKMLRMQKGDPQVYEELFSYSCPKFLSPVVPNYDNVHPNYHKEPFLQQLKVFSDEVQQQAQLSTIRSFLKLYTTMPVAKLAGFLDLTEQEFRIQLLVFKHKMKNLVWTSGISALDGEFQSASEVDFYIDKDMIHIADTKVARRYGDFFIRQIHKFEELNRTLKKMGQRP
Chain of UniProt Q9UL15 (Q9UL15 whole entry): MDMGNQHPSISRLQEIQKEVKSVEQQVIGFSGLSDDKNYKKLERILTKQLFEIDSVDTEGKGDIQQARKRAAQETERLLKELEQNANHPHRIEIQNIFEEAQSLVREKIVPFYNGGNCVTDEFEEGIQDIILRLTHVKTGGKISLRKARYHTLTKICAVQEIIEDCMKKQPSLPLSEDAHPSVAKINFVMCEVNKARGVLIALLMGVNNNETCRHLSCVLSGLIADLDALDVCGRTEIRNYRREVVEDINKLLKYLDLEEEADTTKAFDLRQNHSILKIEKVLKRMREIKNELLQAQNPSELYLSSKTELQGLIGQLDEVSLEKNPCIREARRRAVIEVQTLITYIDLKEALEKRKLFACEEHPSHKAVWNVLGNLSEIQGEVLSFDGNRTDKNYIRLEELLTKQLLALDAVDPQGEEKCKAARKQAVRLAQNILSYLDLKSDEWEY
Chain of UniProt Q15629 (Q15629 whole entry, one chain of several): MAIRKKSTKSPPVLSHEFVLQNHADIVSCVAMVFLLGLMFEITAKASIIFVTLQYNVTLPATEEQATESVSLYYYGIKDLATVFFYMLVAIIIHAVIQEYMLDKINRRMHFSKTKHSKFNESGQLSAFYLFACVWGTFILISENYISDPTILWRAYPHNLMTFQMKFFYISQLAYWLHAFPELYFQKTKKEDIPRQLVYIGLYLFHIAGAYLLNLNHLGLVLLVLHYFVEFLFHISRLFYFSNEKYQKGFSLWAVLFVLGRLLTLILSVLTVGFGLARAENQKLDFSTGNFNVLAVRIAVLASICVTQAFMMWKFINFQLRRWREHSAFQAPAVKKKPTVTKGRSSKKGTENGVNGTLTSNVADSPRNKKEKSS
Chain of UniProt Q9Y3C6 (Q9Y3C6 whole entry): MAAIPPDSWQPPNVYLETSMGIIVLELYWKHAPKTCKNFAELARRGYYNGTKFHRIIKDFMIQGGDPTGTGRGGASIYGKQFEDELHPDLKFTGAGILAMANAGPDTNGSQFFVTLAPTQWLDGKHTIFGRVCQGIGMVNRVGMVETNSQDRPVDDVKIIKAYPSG

Target	NP40-soluble protein abundance (adenosine triphosphate; concentration: 1mM)	NP40-soluble protein abundance (adenosine triphosphate; concentration: 2mM)	NP40-soluble protein abundance (adenosine triphosphate; concentration: 4mM)	NP40-soluble protein abundance (adenosine triphosphate; concentration: 6mM)	NP40-soluble protein abundance (adenosine triphosphate; concentration: 8mM)	NP40-soluble protein abundance (adenosine triphosphate; concentration: 10mM)	NP40-soluble protein abundance (guanosine triphosphate; concentration: 0.1mM)	NP40-soluble protein abundance (guanosine triphosphate; concentration: 0.5mM)	NP40-soluble protein abundance (guanosine triphosphate; concentration: 1mM)	NP40-soluble protein abundance (guanosine triphosphate; concentration: 2mM)	NP40-soluble protein abundance (guanosine triphosphate; concentration: 4mM)	NP40-soluble protein abundance (guanosine triphosphate; concentration: 6mM)	NP40-soluble protein abundance (guanosine triphosphate; concentration: 8mM)	NP40-soluble protein abundance (guanosine triphosphate; concentration: 10mM)
UniProt Q9UL15|Q9UL15-2	0.964 ± 0.032	0.988 ± 0.024	0.976 ± 0.035	0.993 ± 0.018	0.971 ± 0.01	0.979 ± 0.029	–	–	–	–	–	–	–	–
TRPV2 (UniProt Q9Y5S1)	1.02 ± 0.076	1.02 ± 0.073	0.999 ± 0.03	0.955 ± 0.0051	0.965 ± 0.048	0.976 ± 0.023	–	–	–	–	–	–	–	–
UniProt Q9UPN4-2|Q9UPN4-3|I3L2J8|Q9UPN4	1.15 ± 0.14	1.18 ± 0.14	1.35 ± 0.12	1.45 ± 0.21	1.47 ± 0.26	1.7 ± 0.26	–	–	–	–	–	–	–	–
PPIL1 (UniProt Q9Y3C6)	0.919 ± 0.019	0.9512 ± 0.0074	0.913 ± 0.034	0.963 ± 0.031	0.964 ± 0.016	0.902 ± 0.065	–	–	–	–	–	–	–	–
H0UI80|Q8IXH7|Q8IXH7-4|X6RLT1 (UniProt X6RLT1+Q8IXH7+H0UI80)	–	–	–	–	–	–	1.01 ± 0.017	0.973 ± 0.038	0.965 ± 0.024	0.968 ± 0.012	0.981 ± 0.011	0.978 ± 0.01	0.97 ± 0.039	0.95 ± 0.0096
E9PEN0|Q8WYH8|Q8WYH8-2 (UniProt Q8WYH8)	–	–	–	–	–	–	1.1 ± 0.098	1.07 ± 0.16	1.26 ± 0.41	1.19 ± 0.26	1.33 ± 0.3	1.5 ± 0.35	1.48 ± 0.39	2 ± 0.59
SMCHD1 (UniProt A6NHR9)	–	–	–	–	–	–	1.05 ± 0.04	1.06 ± 0.055	0.999 ± 0.029	1.03 ± 0.07	1.04 ± 0.056	1.04 ± 0.043	1.02 ± 0.051	1.01 ± 0.098
F5H136|P17987 (UniProt P17987)	–	–	–	–	–	–	0.988 ± 0.02	1.07 ± 0.086	1.08 ± 0.12	1.11 ± 0.18	1.09 ± 0.2	1.1 ± 0.21	1.06 ± 0.19	1.02 ± 0.2
H0YL22|Q9Y375 (UniProt Q9Y375)	–	–	–	–	–	–	0.979 ± 0.059	1.05 ± 0.082	0.936 ± 0.088	0.969 ± 0.071	0.922 ± 0.036	0.924 ± 0.065	0.921 ± 0.071	0.943 ± 0.059
A0A0A0MR85|Q03013 (UniProt Q03013)	–	–	–	–	–	–	1.08 ± 0.068	1.07 ± 0.067	1.04 ± 0.078	1.03 ± 0.14	0.929 ± 0.058	0.985 ± 0.071	1 ± 0.11	0.989 ± 0.14
A8MQ02|J3KN01|P55196|P55196-3|P55196-5 (UniProt P55196)	–	–	–	–	–	–	1.15 ± 0.16	0.987 ± 0.079	1 ± 0.038	1.05 ± 0.14	1.18 ± 0.34	1.18 ± 0.21	1.16 ± 0.14	1.13 ± 0.078
G3XAN4|Q15629|Q15629-2 (UniProt Q15629)	–	–	–	–	–	–	0.776 ± 0.028	0.785 ± 0.098	0.911 ± 0.14	0.819 ± 0.16	0.8 ± 0.15	0.783 ± 0.23	0.898 ± 0.19	0.905 ± 0.16
G5E9Z2|Q96KA5|Q96KA5-2 (UniProt Q96KA5)	–	–	–	–	–	–	1.09 ± 0.049	1.07 ± 0.017	1.02 ± 0.042	0.983 ± 0.034	0.989 ± 0.016	0.971 ± 0.039	0.974 ± 0.035	0.96 ± 0.04
A0A5E8|Q99501|C9JFI0 (UniProt Q99501)	–	–	–	–	–	–	1.12 ± 0.09	1.17 ± 0.18	1.21 ± 0.1	1.3 ± 0.15	1.3 ± 0.086	1.37 ± 0.075	1.46 ± 0.035	1.38 ± 0.078
E9PCH4|Q8TEU7|Q8TEU7-4 (UniProt Q8TEU7+E9PCH4)	–	–	–	–	–	–	0.967 ± 0.021	0.9825 ± 0.0063	0.968 ± 0.023	0.96 ± 0.02	0.981 ± 0.016	0.969 ± 0.038	1.0058 ± 0.00029	0.9592 ± 0.0034
E7EX48|P51957|P51957-3 (UniProt P51957)	–	–	–	–	–	–	1.01 ± 0.097	0.987 ± 0.21	0.961 ± 0.21	1.01 ± 0.2	0.986 ± 0.21	0.957 ± 0.23	0.985 ± 0.25	1.06 ± 0.25
C9JKQ7|C9JTV6|C9JZG2|P22102 (UniProt P22102)	–	–	–	–	–	–	0.96 ± 0.015	0.985 ± 0.03	0.9188 ± 0.0076	0.909 ± 0.023	0.895 ± 0.026	0.894 ± 0.017	0.863 ± 0.039	0.863 ± 0.022
F8VXG7|Q99590|Q99590-2 (UniProt Q99590)	–	–	–	–	–	–	1.02 ± 0.064	1.13 ± 0.03	1.22 ± 0.025	1.26 ± 0.058	1.3 ± 0.042	1.31 ± 0.031	1.4 ± 0.1	1.42 ± 0.12
B8ZZU6|E9PBF9|P15336-5|P15336 (UniProt P15336)	–	–	–	–	–	–	0.868 ± 0.086	0.907 ± 0.044	0.969 ± 0.14	0.943 ± 0.078	0.899 ± 0.011	0.899 ± 0.045	0.906 ± 0.1	0.955 ± 0.078
C9J050|C9JEJ2|P49585 (UniProt P49585)	–	–	–	–	–	–	1.01 ± 0.094	0.986 ± 0.078	0.953 ± 0.074	0.945 ± 0.077	0.992 ± 0.073	0.942 ± 0.058	0.942 ± 0.079	0.936 ± 0.054
B1AL05|H0Y6Y8|H0YBU8|Q8N983|Q8N983-2|Q8N983-3|Q8N983-4|Q8N983-6|Q8N983-7 (UniProt Q8N983)	–	–	–	–	–	–	1.08 ± 0.21	1.07 ± 0.17	1.37 ± 0.45	1.75 ± 0.66	1.71 ± 0.69	1.57 ± 0.65	1.38 ± 0.47	1.59 ± 0.65
B1AMW1|P19256|P19256-2|P19256-3 (UniProt P19256)	–	–	–	–	–	–	0.879 ± 0.05	0.937 ± 0.095	0.973 ± 0.11	0.915 ± 0.064	0.979 ± 0.038	1.03 ± 0.088	0.952 ± 0.036	0.958 ± 0.047
B0QY89|Q9Y262|Q9Y262-2 (UniProt Q9Y262)	–	–	–	–	–	–	1.08 ± 0.062	1.09 ± 0.09	1.06 ± 0.1	1.17 ± 0.19	1.33 ± 0.28	1.47 ± 0.34	1.57 ± 0.29	1.75 ± 0.35
F2Z2Y4|O00764|O00764-2 (UniProt O00764)	–	–	–	–	–	–	1 ± 0.072	1.01 ± 0.09	0.942 ± 0.055	0.918 ± 0.095	0.905 ± 0.071	0.91 ± 0.08	0.88 ± 0.063	0.868 ± 0.086
A0A0X1KG71|Q8WX92 (UniProt Q8WX92)	–	–	–	–	–	–	0.9588 ± 0.0051	0.964 ± 0.014	0.9785 ± 0.0083	0.973 ± 0.016	0.957 ± 0.025	0.96 ± 0.012	0.936 ± 0.024	0.946 ± 0.02

Source: the supplement of paper PMC6411743
